Experimental data from PMC4336329 (PLoS ONE, 2015).
The whole screen tested about 310,000 compounds, of which about 14,000 (4.5%) showed an effect of 50% or more. Effects have a minus sign here. What follows is part of a selection rich in strong results, with near analogues and random picks from the rest.

target: human ether-à-go-go-related gene (hERG) potassium channel (human, UniProt Q12809); experiment: primary screen, population patch clamp on CHO cells stably expressing hERG; higher = less effect of the substance
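Note: peak tail current of the secondary pulse compared with the same well before compound.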

human ether-à-go-go-related gene (hERG) potassium channel, sequence (Q12809 whole entry, looked up): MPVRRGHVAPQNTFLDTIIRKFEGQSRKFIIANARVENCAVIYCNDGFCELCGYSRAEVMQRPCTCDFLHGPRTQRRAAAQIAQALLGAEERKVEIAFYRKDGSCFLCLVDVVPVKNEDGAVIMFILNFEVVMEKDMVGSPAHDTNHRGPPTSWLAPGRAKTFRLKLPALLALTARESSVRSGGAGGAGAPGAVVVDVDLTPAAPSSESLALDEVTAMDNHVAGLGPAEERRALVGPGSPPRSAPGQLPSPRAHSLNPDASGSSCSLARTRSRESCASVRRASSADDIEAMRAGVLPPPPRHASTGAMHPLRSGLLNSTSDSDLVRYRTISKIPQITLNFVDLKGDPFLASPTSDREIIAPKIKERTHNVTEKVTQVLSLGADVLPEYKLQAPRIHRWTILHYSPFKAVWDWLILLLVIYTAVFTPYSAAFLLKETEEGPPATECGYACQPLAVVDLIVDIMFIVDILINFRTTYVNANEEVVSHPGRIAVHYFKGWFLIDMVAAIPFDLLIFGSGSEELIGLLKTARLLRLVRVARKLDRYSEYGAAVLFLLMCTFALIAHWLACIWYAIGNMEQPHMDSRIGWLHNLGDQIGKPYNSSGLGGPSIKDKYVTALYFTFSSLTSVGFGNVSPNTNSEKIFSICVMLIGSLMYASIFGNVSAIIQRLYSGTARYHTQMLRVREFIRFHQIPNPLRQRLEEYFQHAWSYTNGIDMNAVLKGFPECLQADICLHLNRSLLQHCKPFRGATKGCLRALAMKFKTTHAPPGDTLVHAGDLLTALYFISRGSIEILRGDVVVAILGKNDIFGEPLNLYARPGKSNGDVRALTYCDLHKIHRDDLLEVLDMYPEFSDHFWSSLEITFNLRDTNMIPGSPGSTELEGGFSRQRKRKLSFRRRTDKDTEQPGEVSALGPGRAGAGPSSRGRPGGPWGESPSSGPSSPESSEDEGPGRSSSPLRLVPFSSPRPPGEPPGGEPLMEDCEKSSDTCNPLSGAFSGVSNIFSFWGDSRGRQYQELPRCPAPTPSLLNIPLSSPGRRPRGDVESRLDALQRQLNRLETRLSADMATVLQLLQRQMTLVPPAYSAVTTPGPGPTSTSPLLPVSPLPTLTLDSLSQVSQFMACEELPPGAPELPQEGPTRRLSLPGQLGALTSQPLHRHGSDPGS

SMILES | hERG current change (%, negative = inhibition) at 10uM [%]
O=S(=O)(c1cccc(Br)c1)N1CCN(C(=S)NCC2CCCO2)CC1 (stereo not drawn) | 11.6
N/C(=N\OC(=O)COc1ccccc1)c1ccccn1 | 13.6
O=C(Nc1nccs1)c1cccc(S(=O)(=O)N2CCCC2)c1 | -6.01
C=CCN(c1ccc(C(=O)N(CC)CC)cc1)S(C)(=O)=O | -4.12
C=C(C)[C@@H]1CC=C(CN2CCC(CCOC)(C(=O)OCC)CC2)CC1 | -64.7
Cc1cc(C(=O)NCCCn2ccnc2)sc1-c1ccccc1 | -10.3
c1ccc(Cn2ccnc2)cc1 | 19.6
Cc1cccc(CNc2ncnc3ccc(-c4ccoc4)cc23)c1 | -12.4
CC1CC(OCC(O)CN2CCN(Cc3ccccc3)CC2)CC(C)(C)C1.Cl (stereo not drawn) | -43.5
Cc1ccc(S(=O)(=O)N(C)C)cc1NC(=O)COC(=O)CSc1ccccc1 | -21.3
CCc1nn(CC(=O)NCCCN2CCc3ccccc3C2)c(=O)c2cc3sccc3n12 | -70.2
CCCCN(CC)C(=O)c1cc2cc3ccc(OC)cc3nc2o1 | -38.8
COc1ccc(NC(=O)/C(=C\c2ccccc2)NC(=O)c2ccco2)cc1 | 0.0276
COCCCNC(=O)C1CCN(S(=O)(=O)N(CC(C)C)CC(C)C)CC1 | 13.4
NC(=O)N/N=C/C=C/c1ccc(F)cc1 | 8.5
COC(=O)C1=C(COc2ccccc2)NC(=O)NC1c1ccc(Br)cc1 (stereo not drawn) | 0.599
CN1CCN(CC(O)COC(c2ccccc2)c2ccccc2)CC1 (stereo not drawn) | 11.2
Cc1ccc(Oc2ccc(NC(=O)Cn3ccsc3=N)cc2)cc1.Cl | -45.1
COc1ccccc1C(=O)N/N=C/C(C)=C/c1ccccc1 | -73.8

SMILES | hERG current change (%, negative = inhibition) at 10uM [%]
CCOC(=O)Cc1csc(NC(=O)CSc2nnc(Cc3csc(N)n3)n2C)n1 | -1.19
COC(=O)[C@H](CCSC)NC(=O)Nc1ccc(OC)c(Cl)c1 | -6.64
Cc1ccc(CN2CCC(CNC(=O)C3CCCN(c4ncnc5c4nc4n5CCCCC4)C3)CC2)cc1 (stereo not drawn) | -45
Cc1ccc(NC(=O)CSc2nc3ccccc3c(=O)n2CC2CCCO2)cc1 (stereo not drawn) | 0.693
CCOc1ccc(C(=O)OCC(=O)NCCNC(=O)COC(=O)c2ccc(OCC)cc2)cc1 | 13.8
COc1ccc2nc(NC(=O)CCc3ccc(OC)c(OC)c3)sc2c1 | 26.2
COc1ccccc1NC(=O)CSc1nnc(-c2ccco2)n1Cc1ccco1 | -65.4
CC1(C)Cc2c(cnn2-c2ccccc2)C(NC(=O)c2ccoc2)C1 (stereo not drawn) | -93.4
Cc1cc(Cl)ccc1OCC(=O)NC(=S)Nc1ccc(Cl)cn1 | 10.9
O=C(O)C(=O)O.O=C(c1ccco1)N1CCN(Cc2ccccc2F)CC1 | 3.7
CC(=O)NNC(=O)CN1C(=O)CN=C(c2ccccc2)c2cc(Br)ccc21 | 13.1
CN(CC(=O)Nc1cccc(F)c1)C(=O)/C=C/c1ccc2ccccc2n1 | 7.19
Cc1cccc(N2CCN(c3nnnn3-c3ccccc3)CC2C)c1 (stereo not drawn) | -10.8
COc1ccc(/C=N/NC(=O)c2cccc(Br)c2)cc1CN1CCOCC1 | -82.4
Cc1ccc(S(=O)(=O)NC(CC(C)C)C(=O)NCC(C)(C)N2CCOCC2)cc1 (stereo not drawn) | 11.6
CCOC(=O)c1sc(NC(=O)CSc2nc(C)cc(C(F)(F)F)n2)c(C#N)c1C | 4.26
O=Cc1cn(Cc2ccccc2)nc1-c1cccnc1 | 7.48
Cc1ccc2c(c1)C(c1ccc(N3CCOCC3)cc1)=NNC(c1cccs1)=N2 | 1.66
COc1ccc(S(=O)(=O)N2CCOC23CCN(C(=O)c2ccc(Cl)cc2Cl)CC3)cc1 | -68.9

SMILES | hERG current change (%, negative = inhibition) at 10uM [%]
Cc1cc(C)c2c(n1)nn1c(C)c(CCC(=O)NCc3ccco3)c(C)nc21 | -12.1
Cc1ccc(C(=O)N2CCN(c3ncnc4c3cnn4-c3ccccc3)CC2)cc1 | -0.928
O=C(CN(Cc1ccccc1)S(=O)(=O)c1ccc(Cl)cc1)NCC1CCCO1 (stereo not drawn) | -9.79
Cc1cccc(OCC(=O)NCC(=O)N/N=C/c2ccc(N(C)C)cc2)c1 | 0.0886
CCOc1ccccc1/C=N/NC(=O)Cc1csc(Nc2cccc(C(F)(F)F)c2)n1 | 4.05
O/N=C/c1cc2ccccc2n1Cc1ccccc1F | 13.6
C[C@]12CC[C@H](O)C[C@@H]1CC[C@@H]1[C@@H]2CC[C@]2(C)C(=O)CC[C@@H]12 | -58.3
S=c1[nH]nc(-c2ccc(Cl)cc2)n1/N=C/C=C/c1ccco1 | 15.3
CCC(=O)c1ccc(N2CCN(C(=O)Cc3ccccc3)CC2)c(F)c1 | -36.5
CN1/C(=C\C=C(C#N)C#N)C(C)(C)c2ccccc21 | 11.5
Cn1c(=O)[nH]c2nnc(-c3ccc(Cl)c(Cl)c3)nc2c1=O | 8.52
COC(=O)C1CCN(Cc2cc(=O)oc3cc(OC)ccc23)CC1 | -17.8
CCN(CC)CCCC(C)NC(=O)c1c(NC(=O)c2ccccc2)sc2c1CCCC2.O=C(O)C(=O)O (stereo not drawn) | -76.9
O=C(CN(Cc1ccccc1)S(=O)(=O)c1ccccc1)NC1CC1 | -3.03
O=C(O)C(=O)O.OC(CNC1CCCCCCC1)c1ccccc1 (stereo not drawn) | 2.95
O=C(O)CCCCCN1C(=O)C(O)=C(C(=O)/C=C/c2ccccc2)C1c1ccc2c(c1)OCO2 (stereo not drawn) | 1.89
O=C(CSc1ccccc1)NC(=O)NCc1ccccc1 | 5.87
Nc1c2c(nc3sc4c(c13)CCCCC4)CCCCC2 | -25.9
C(=N\Nc1nc(N2CCCC2)nc(N2CCCC2)n1)/c1ccncc1 | 2.85
